Laboratory results reported in PubChem BioAssay (NCI).
About 83,000 compounds went through this panel and 20% of them were active in at least one assay; those are over-represented in the sample as a whole.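 In brief: 96-well plates, 48 h treatment, single concentration, percent growth endpoint.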 Activity calls are given as the source filed them. Rule for the calls: active = growth percent below 10; inactive = the rest.

Columns and labels:
Test in all cases: NCI-60 one-dose screen, 48 h (100 = growth as untreated, 0 = no growth, -100 = all killed)
Conditions in all cases: 10 µM unless noted
K-562 leukemia = system: K-562 leukemia
MALME-3M melanoma = system: MALME-3M melanoma
MDA-MB-231 breast = system: MDA-MB-231 breast
RXF 393 renal = system: RXF 393 renal
SF-268 CNS = system: SF-268 CNS
SF-295 CNS = system: SF-295 CNS
SF-539 CNS = system: SF-539 CNS
UACC-257 melanoma = system: UACC-257 melanoma
M14 melanoma = system: M14 melanoma
HCT-15 colon = system: HCT-15 colon

Measured: growth

O=C(NNc1nc2cc(F)ccc2n2c(CN3CC4(COC4)C3)ccc12)c1cnccn1
active: SF-539 CNS 3.55% | UACC-257 melanoma -8.36% | M14 melanoma -26.4%
inactive: K-562 leukemia 13.4% | MALME-3M melanoma 19.5% | MDA-MB-231 breast 30.6% | RXF 393 renal 39.2% | SF-268 CNS 22.8% | SF-295 CNS 14.3% | HCT-15 colon 33.1%

COc1cc2nc(-c3ccc(Cl)cc3)cc(OCCCNCC3CCCO3)c2cc1OC (stereo not given)
inactive: K-562 leukemia 16.7% | MALME-3M melanoma 12.3% | MDA-MB-231 breast 33.8% | RXF 393 renal 31.3% | SF-268 CNS 77.9% | SF-295 CNS 34.5% | SF-539 CNS 56.4% | HCT-15 colon 23.9%
active: UACC-257 melanoma -33.9% | M14 melanoma -71.5%

O=C(CSc1nc2sc3c(c2c(=O)n1-c1ccc(Cl)cc1)CCCC3)NNC(=O)Nc1ccc(Cl)c(C(F)(F)F)c1
active: SF-295 CNS 9.82%
inactive: K-562 leukemia 11.7% | MALME-3M melanoma 22.5% | MDA-MB-231 breast 61.2% | RXF 393 renal 70.5% | SF-268 CNS 67% | SF-539 CNS 73.1% | UACC-257 melanoma 46.5% | M14 melanoma 44% | HCT-15 colon 24.5%

CN(C)CCCOc1c2ccccc2nc2c1oc1ccc(Cl)cc12
active: K-562 leukemia -14.3% | MALME-3M melanoma -8.62% | MDA-MB-231 breast 7.86% | RXF 393 renal -74.1% | SF-295 CNS 5.01% | SF-539 CNS 6.92% | M14 melanoma -87.3% | HCT-15 colon -21.4%
inactive: SF-268 CNS 14.6% | UACC-257 melanoma 20%

OC1CCN(CCCOc2c3ccc(Cl)cc3nc3c2oc2ccc(Cl)cc23)CC1
active: K-562 leukemia -51.7% | MALME-3M melanoma -66.6% | RXF 393 renal -80.4% | SF-539 CNS -74.1% | UACC-257 melanoma -13.4% | M14 melanoma -93.8% | HCT-15 colon -83%
inactive: MDA-MB-231 breast 24.5% | SF-268 CNS 27.4% | SF-295 CNS 17.8%

c1ccc2c(NCCCn3ccnc3)c3oc4ccccc4c3nc2c1
inactive: SF-268 CNS 10.7% | UACC-257 melanoma 16.4%
active: K-562 leukemia 5.89% | MALME-3M melanoma 1.01% | MDA-MB-231 breast -10% | RXF 393 renal -33.3% | SF-295 CNS 5.7% | SF-539 CNS 4.46% | M14 melanoma 2.76% | HCT-15 colon -6.93%

C#Cc1nc(C2=C(C)C(O)/C(=N/O)C2)cs1 (stereo not given)
inactive: K-562 leukemia 87.2% | MALME-3M melanoma 99.5% | RXF 393 renal 93.7% | SF-268 CNS 65.3% | SF-295 CNS 65% | SF-539 CNS 25.5% | UACC-257 melanoma 90.7% | M14 melanoma 93.8% | HCT-15 colon 88.1%
active: MDA-MB-231 breast -28.1%

c1ccc2c(NCCCN3CCOCC3)c3oc4ccccc4c3nc2c1
active: K-562 leukemia 2.74% | MALME-3M melanoma -25.9% | MDA-MB-231 breast -27.9% | RXF 393 renal -76.2% | SF-268 CNS -3.87% | SF-295 CNS -17.6% | SF-539 CNS -29.5% | UACC-257 melanoma -7.26% | M14 melanoma -32% | HCT-15 colon 0.78%

C#Cc1nc(C2=C(C)C(O)CC2)cs1 (stereo not given)
inactive: K-562 leukemia 114% | MALME-3M melanoma 109% | MDA-MB-231 breast 112% | RXF 393 renal 95.6% | SF-268 CNS 108% | SF-295 CNS 113% | SF-539 CNS 108% | UACC-257 melanoma 102% | M14 melanoma 101% | HCT-15 colon 98.9%

CCC/C=C/C=C/C(=O)N[C@@H](Cc1cc(F)cc(F)c1)C(=O)N[C@@H]1C(=O)N2CCC[C@H]2C(=O)N2CCCC[C@H]2C(=O)N[C@@H](C)C(=O)N2C[C@H](C)C[C@H]2C(=O)O[C@H]1C
inactive: K-562 leukemia 17.6% | MALME-3M melanoma 30.8% | MDA-MB-231 breast 28.7% | RXF 393 renal 46.3% | SF-268 CNS 31.3% | SF-295 CNS 10.3% | SF-539 CNS 38.3% | UACC-257 melanoma 17% | M14 melanoma 16.5% | HCT-15 colon 16.2%

Fc1ccc(-c2cc3nc(C(Cl)Cl)nc(-c4ccccc4)n3n2)cc1
inactive: K-562 leukemia 19.2% | MALME-3M melanoma 47.2% | SF-268 CNS 10.2% | M14 melanoma 26.9%
active: MDA-MB-231 breast -10.2% | RXF 393 renal -62.9% | SF-295 CNS 2.73% | SF-539 CNS -10.6% | UACC-257 melanoma -2.11% | HCT-15 colon 7.35%

N#Cc1c(-c2ccc(Cl)cc2)nc(SCc2ccccc2)nc1N1CCNCC1
inactive: MALME-3M melanoma 84.4% | MDA-MB-231 breast 44.2% | RXF 393 renal 74.4% | SF-268 CNS 74.2% | SF-295 CNS 94.3% | SF-539 CNS 75.6% | UACC-257 melanoma 97.3% | M14 melanoma 82.1% | HCT-15 colon 13.2%
active: K-562 leukemia 0.363%

O=C(N/N=C/c1ccc(Br)s1)c1[nH]c2ccc(Br)cc2c1-c1ccccc1
inactive: MALME-3M melanoma 55.1% | RXF 393 renal 60% | SF-268 CNS 37.2% | SF-295 CNS 14.8% | UACC-257 melanoma 57.2% | HCT-15 colon 12.4%
active: K-562 leukemia 7.72% | MDA-MB-231 breast 4.67% | SF-539 CNS 0.701% | M14 melanoma 2.05%

Cn1ccnc1C(=O)/C=C/c1ccc(NC(=O)Nc2ccc(F)cc2)cc1
active: K-562 leukemia 9.78% | SF-539 CNS -15.6%
inactive: MALME-3M melanoma 69% | MDA-MB-231 breast 28.8% | RXF 393 renal 19.4% | SF-268 CNS 55.6% | SF-295 CNS 23.3% | UACC-257 melanoma 85.6% | M14 melanoma 45.1% | HCT-15 colon 21%

C=C1CC[C@H]2[C@@](C)(CCC3OC(c4ccc(OCc5cn(C6CC(OC(C)=O)C(OC(C)=O)C(COC(C)=O)O6)nn5)cc4)OC[C@]32C)[C@@H]1/C=C/C1=CCOC1=O (stereo not given in full)
inactive: K-562 leukemia 38.8% | MALME-3M melanoma 58% | MDA-MB-231 breast 77.9% | RXF 393 renal 103% | SF-268 CNS 90.3% | SF-295 CNS 61% | SF-539 CNS 84.8% | UACC-257 melanoma 61.6% | M14 melanoma 93.9% | HCT-15 colon 77.2%

CC(C)(C)Nc1nc2c(OCCc3ccccc3)cccn2c1-c1ccccc1Cl
active: K-562 leukemia 0.922% | MALME-3M melanoma -32% | MDA-MB-231 breast -32.6% | RXF 393 renal -43.6% | SF-295 CNS -56.8% | SF-539 CNS -74.7% | UACC-257 melanoma 1.9% | M14 melanoma 0.193% | HCT-15 colon -72.1%
inactive: SF-268 CNS 22.9%

Cc1cc(=O)oc2cc(OCCCOc3ccc(/C=C/C(=O)Nc4ccc(Cl)cc4)cc3)ccc12
inactive: K-562 leukemia 69.1% | MALME-3M melanoma 56.6% | MDA-MB-231 breast 69.7% | RXF 393 renal 44.9% | SF-268 CNS 66.9% | SF-295 CNS 77.7% | SF-539 CNS 75.6% | UACC-257 melanoma 81.5% | M14 melanoma 74.2% | HCT-15 colon 60.4%

COc1ccc(/C=N/NC(=O)c2[nH]c3ccc(Br)cc3c2-c2ccccc2)o1
inactive: K-562 leukemia 12.1% | MALME-3M melanoma 51.5% | RXF 393 renal 50.9% | SF-268 CNS 38.6% | SF-295 CNS 16.6% | UACC-257 melanoma 54.1% | HCT-15 colon 10.7%
active: MDA-MB-231 breast -5.34% | SF-539 CNS -17.4% | M14 melanoma -1.43%

CCCC(=O)NC(c1cccc(N(C)C)c1)c1cc(C)c2cccnc2c1O (stereo not given)
inactive: K-562 leukemia 35.3% | MALME-3M melanoma 79.8% | MDA-MB-231 breast 48.2% | RXF 393 renal 82.1% | SF-268 CNS 55.1% | SF-295 CNS 42.3% | SF-539 CNS 53.9% | UACC-257 melanoma 90.6% | M14 melanoma 49.3% | HCT-15 colon 24.9%

N/C(=N\c1nc2c(Cl)cc(Cl)cc2s1)C(Cl)(Cl)Cl
inactive: K-562 leukemia 71.3% | MALME-3M melanoma 91.7% | MDA-MB-231 breast 38.4% | RXF 393 renal 53.7% | SF-268 CNS 75.7% | SF-295 CNS 11.3% | SF-539 CNS 44.5% | UACC-257 melanoma 78.1% | M14 melanoma 93.3% | HCT-15 colon 57.5%

CN(C)CCCOc1c2ccc(Cl)cc2nc2c1oc1ccc(Cl)cc12
inactive: SF-268 CNS 25.9% | SF-295 CNS 11.9% | SF-539 CNS 16.5% | UACC-257 melanoma 41.3%
active: K-562 leukemia -39.8% | MALME-3M melanoma 0.745% | MDA-MB-231 breast -48.3% | RXF 393 renal -86.6% | M14 melanoma -49.5% | HCT-15 colon -80.5%

COc1ccc(/C=C/C(=O)c2ccc(NC(=O)CSc3nnc(-c4ccc5nc(-c6ccc(Cl)cc6)[nH]c5c4)o3)cc2)cc1
inactive: K-562 leukemia 87.3% | MALME-3M melanoma 93.5% | MDA-MB-231 breast 98.4% | RXF 393 renal 107% | SF-268 CNS 114% | SF-295 CNS 100% | SF-539 CNS 94.3% | UACC-257 melanoma 110% | M14 melanoma 106% | HCT-15 colon 94.9%

CCN(CC)c1ccc(C=O)c(OCc2cn(CC(=O)Nc3ccc(Cl)cc3)nn2)c1
inactive: K-562 leukemia 51.7% | MALME-3M melanoma 91.5% | MDA-MB-231 breast 80.4% | RXF 393 renal 34.1% | SF-268 CNS 84.6% | SF-295 CNS 65.8% | SF-539 CNS 75% | UACC-257 melanoma 108% | M14 melanoma 87.7% | HCT-15 colon 61.4%

CN1CCN(Cc2ccc(NC(=O)c3cncc(C#Cc4cnc5ccc(N6CCSCC6)nn45)c3)cc2C(F)(F)F)CC1
active: K-562 leukemia -16.2% | MALME-3M melanoma -62.6% | MDA-MB-231 breast -38.4% | RXF 393 renal -87.3% | SF-268 CNS -52.9% | SF-295 CNS -36.2% | SF-539 CNS -94.2% | M14 melanoma -81.6% | HCT-15 colon -38.9%
inactive: UACC-257 melanoma 31.1%

O=C(CN1C(=O)/C(=C/c2ccccc2)SC1=S)N1CCOCC1
inactive: K-562 leukemia 77.4% | MALME-3M melanoma 83.6% | MDA-MB-231 breast 95.2% | RXF 393 renal 105% | SF-268 CNS 102% | SF-295 CNS 103% | SF-539 CNS 95.8% | UACC-257 melanoma 95.8% | M14 melanoma 88.5% | HCT-15 colon 88.2%

Cn1cc(-c2cc(N)n3nc(-c4cn(C)c5ccc(Cl)cc45)cc3n2)c2cc(Cl)ccc21
inactive: K-562 leukemia 26.5% | MALME-3M melanoma 100% | MDA-MB-231 breast 71.1% | RXF 393 renal 121% | SF-268 CNS 78.8% | SF-295 CNS 95.4% | SF-539 CNS 94.2% | UACC-257 melanoma 108% | M14 melanoma 53.4% | HCT-15 colon 32.8%
